Measured values: PubChem BioAssay AID504467 (National Center for Advancing Translational Sciences (NCATS), 2011)
In all, about 330,000 compounds went through this assay and about 7,700 (2.3%) were called active. Inconclusive results (about 26%) are left out. Calls come from the whole dose curve; as a rule, active = well fitted inhibition curve with a large enough effect; inconclusive = small, poorly fitted or top-dose-only effect, or effect the other way; inactive = flat fitted curve, though single readings scatter. The entries come from a sample that favours actives as a whole. Entries that show only a call come without a potency.
Potency is the fitted concentration of half-maximal effect.

Assay: qHTS screen for small molecules that inhibit ELG1-dependent DNA repair in human embryonic kidney (HEK293T) cells expressing luciferase-tagged ELG1; note: nearly all actives have a fitted effect of over 55% in size
Conditions: HEK293T ELG1-luciferase reporter, luminescence, 16 h, DNA damage induced by 5-fluorouridine; series mostly up to 46.1 µM
Procedure, shortened: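 5-Fluorouridine DNA damage + compound/DMSO, 2,000 cells/well, 16 h, 37 °C/5% CO2. ONE-Glo, 30 min RT, luminescence. Readout = decrease in reporter signal.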
With `O=C1C(Cc2ccc(O)cc2)NC(=S)N1Cc1ccccc1` (stereo not given) the Potency was “inactive”.
For `Cc1nc(/N=C(\N)NC(=O)NC2CCCCC2)nc2ccccc12`, the Potency was 9.2 µM (active).
For `CC1=C/C(=N\S(=O)(=O)c2ccccc2)C(C(C)C)=CC1=O`, the Potency was “inactive”.
For `CC1CCc2[nH]c3ccc(C(=O)N(C)CC(=O)Nc4cccc(F)c4)cc3c2C1` (stereo not given), the Potency was “inactive”.
For `CCC(C)N(C(=O)CSc1ncnc2c1cnn2-c1ccccc1)C1CCS(=O)(=O)C1` (stereo not given), the Potency was “inactive”.
In the case of `CC(C)n1ncc2c(C(=O)NCc3ccccc3CN(C)C)cc(C3CC3)nc21`, the Potency is reported as “inactive”.
For `CN(CC(=O)Nc1ccc(F)cc1)CC(=O)Nc1ccc(Cl)c(S(=O)(=O)N2CCOCC2)c1`, the Potency was 18.3 µM (active).
With `COc1ccc(CC(=O)Nc2c(C(N)=O)oc3ccccc23)cc1` the Potency was “inactive”.
With `CCCCCCSc1ccc(-c2nc3ccc(Cl)cn3c2NCc2ccccc2)cc1` the Potency was “inactive”.
With `O=c1oc(-c2ccccc2NS(=O)(=O)c2ccc(Cl)cc2)nc2ccccc12` the Potency was 14.6 µM (active).
For `CCOC(=O)C1CCN(c2ncnc3c2c(-c2ccccc2)cn3-c2ccc(C)cc2)CC1`, the Potency was 14.6 µM (active).
In the case of `CCc1cccc(NC(=O)CCCN2C(=O)C(c3ccccc3)Oc3cccnc32)c1` (stereo not given), the Potency is reported as “inactive”.
In the case of `O=c1c2cc(Br)ccc2nc(-c2cccc(Cl)c2)n1O`, the Potency is reported as 18.3 µM (active).
With `O=C(Nc1ccc(N2CCN(C(=O)c3cccs3)CC2)cc1)c1cccnc1Cl` the Potency was “inactive”.
In the case of `CC[C@@H]1CCCCc2ccccc2[C@@H](C(=O)C[C@H](O)CC(C)=O)OC1=O`, the Potency is reported as “inactive”.
In the case of `CC(C)CCn1c(=O)c2c(nc3n2CCCN3Cc2ccccc2)n(C)c1=O`, the Potency is reported as “inactive”.
In the case of `CN(CCC(=O)Nc1cc(S(=O)(=O)N(C)C)ccc1Cl)CC(=O)Nc1ccc(F)cc1`, the Potency is reported as “inactive”.
For `O=S(=O)(c1ccc(SCc2ccc(Br)cc2)nc1)N1CCOCC1`, the Potency was “inactive”.
In the case of `Cc1cccc(NC(=O)Nc2ccc(OCc3ccccc3)cc2)n1`, the Potency is reported as “inactive”.
With `COCCN(CCOC)S(=O)(=O)NC[C@H]1O[C@@H](n2cnc3c(N)ncnc32)[C@H](O)[C@@H]1O` the Potency was “inactive”.
In the case of `N#Cc1c(NC(=O)CCCN2C(=O)c3ccccc3C2=O)oc(-c2ccccc2)c1-c1ccccc1`, the Potency is reported as 7.94 µM (active).
With `COc1ccc(-c2noc(C(C)NS(=O)(=O)c3ccc(NC(C)=O)cc3)n2)cc1` (stereo not given) the Potency was “inactive”.
For `Cc1ccc(S(=O)(=O)N2CCC(C)CC2)cc1C(=O)NCc1ccccn1`, the Potency was “inactive”.
For `Cc1ccc(F)cc1NC(=O)N1CCCN(c2ccc(C(F)(F)F)cn2)CC1`, the Potency was 5.17 µM (active).
For `Cn1cc(CCC(=O)NC2CC2)c2ccccc21`, the Potency was “inactive”.
In the case of `CCOC(=O)N1CCN(C(=O)c2ccccc2SCC(=O)NCC2CCCCC2)CC1`, the Potency is reported as “inactive”.
For `O=C(c1ccc(Cl)c([N+](=O)[O-])c1)N1CCN(c2ccccc2)CC1`, the Potency was “inactive”.
With `COc1ccccc1N1CCN(C(=O)Cn2nnc(-c3cccs3)n2)CC1` the Potency was “inactive”.
For `O=C(c1cc(=O)c2ccccc2o1)N1CCN(c2ccccc2)CC1`, the Potency was “inactive”.
In the case of `O=C1NC(Cc2ccc(O)cc2)c2nc3ccc(Cl)cc3c(=O)n2-c2ccccc21` (stereo not given), the Potency is reported as “inactive”.
For `CCc1ccnc(NC(=O)Nc2ccc(OCc3ccccc3)cc2)c1`, the Potency was “inactive”.
With `COc1ccc2[nH]c3nc(SCC(=O)NC4CC4)nnc3c2c1` the Potency was “inactive”.
In the case of `O=C(CNCc1cccs1)Nc1cc(S(=O)(=O)N2CCCC2)ccc1Cl`, the Potency is reported as 16.4 µM (active).
For `COc1cc(OC)cc(-c2c(-c3ccc(F)cc3)c3cc(-c4ccc5cc[nH]c5c4)ccc3n2C)c1`, the Potency was “inactive”.
With `CCCCC(=O)Nc1nnc(S(=O)(=O)N(C)Cc2ccco2)s1` the Potency was “inactive”.
For `COc1cccc(/C=C2\Sc3ccc(C(=O)NCC4CCCO4)cc3N(C)C2=O)c1` (stereo not given), the Potency was 20.6 µM (active).
In the case of `COc1cc2c(cc1OC)CN(C(=O)c1cc(=O)c3ccccc3o1)CC2`, the Potency is reported as 8.2 µM (active).
With `CC(C)[C@H](NC(=O)N1c2ccccc2NC(=O)[C@@H]1C(C)C)C(=O)N[C@H](C(=O)O)c1ccccc1` the Potency was “inactive”.
For `COc1ccccc1N1CCN(C(=O)c2ccc(S(=O)(=O)N3CCCCC3)cc2)CC1`, the Potency was “inactive”.
For `COc1ccccc1N1CC(C(=O)Nc2nnc(SCC(=O)NCC3CCCO3)s2)CC1=O` (stereo not given), the Potency was “inactive”.
In the case of `COc1ccccc1C(=O)N(Cc1ccc(C)o1)C1CCS(=O)(=O)C1` (stereo not given), the Potency is reported as “inactive”.
In the case of `CC1CC(C)CN(S(=O)(=O)c2ccc(C(=O)NN3CCOCC3)cc2)C1` (stereo not given), the Potency is reported as “inactive”.
With `CC(=O)Nc1ccc(NS(=O)(=O)c2ccc3c(c2)NC(=O)CC(=O)N3)cc1` the Potency was “inactive”.
In the case of `CCc1nn(CC(=O)N2CCN(c3cc(C)ccc3C)CC2)c(=O)c2cc3occc3n12`, the Potency is reported as “inactive”.
With `Cn1c(CNC(=O)c2ccco2)nnc1SCC(=O)N1CCN(c2ccccc2)CC1` the Potency was “inactive”.
In the case of `COC(=O)c1cc2nc(-c3ccccc3)cc(C(F)(F)F)n2n1`, the Potency is reported as “inactive”.
For `COc1cccc(CNC(=O)C(=O)NCCC2CCCCN2S(=O)(=O)c2ccc(C)cc2)c1` (stereo not given), the Potency was “inactive”.
For `Cc1cc2oc(=O)cc(CN3CCN(Cc4ccccc4)CC3)c2cc1C`, the Potency was “inactive”.
With `COc1ccc(-c2cc(C(F)(F)F)nc(SCC(=O)Nc3ccc4c(c3)OCO4)n2)cc1OC` the Potency was “inactive”.
With `Cc1ccc(Nc2nnc(SC(C)C(=O)NC3CC3)s2)cc1` (stereo not given) the Potency was “inactive”.
With `O=C(COC(=O)c1ccncc1)Nc1ccc2c(c1)OCO2` the Potency was “inactive”.
For `CN1CCN(S(=O)(=O)c2ccc(N3CCN(c4ccccc4O)CC3)c([N+](=O)[O-])c2)CC1`, the Potency was “inactive”.
With `COc1ccc(N2CCN(C(=O)c3ccccc3NC(=O)C3=C(C)OCCS3)CC2)cc1` the Potency was “inactive”.
For `CCCCN(C(=O)C1CCC1)c1c(N)n(Cc2ccccc2)c(=O)[nH]c1=O`, the Potency was “inactive”.
With `O=C(c1ccc(Cl)c(Cl)c1)N1CCCC1` the Potency was “inactive”.
With `COc1ccccc1C(=O)Nc1ccc(C)c(S(=O)(=O)N2CCCCC2)c1` the Potency was 4.11 µM (active).
For `O=c1ccc2c(-c3ccccc3S(=O)(=O)O)c3ccc(O)c(O)c3oc-2c1O`, the Potency was 35.5 µM (active).
In the case of `CCCCc1ccc(NS(=O)(=O)c2cccc(C(=O)N3CCCN(C)CC3)c2)cc1`, the Potency is reported as “inactive”.
In the case of `CCOC(CNC(=O)C1CCN(S(=O)(=O)c2ccc3nc4c(c(C(=O)O)c3c2)CC(C)CC4)CC1)OCC` (stereo not given), the Potency is reported as “inactive”.
With `Cc1ccc2[nH]c(=O)c(CN(CCCN(C)C)C(=O)Nc3cccc(Cl)c3)cc2c1` the Potency was “inactive”.
For `COc1ccc(C(C)(C)C)cc1NC(=O)CCN1C(=O)C2CCCCC2C1=O` (stereo not given), the Potency was “inactive”.
With `CCC(C)[C@H](NC(=O)N1CCn2c1nc1ccccc12)C(=O)NCc1ccc(OC)cc1` (stereo not given in full) the Potency was “inactive”.
With `CSc1ncccc1C(=O)NCC(c1ccco1)N1CCCCC1` (stereo not given) the Potency was “inactive”.
For `CCc1nc(SCC(=O)Nc2ccccc2OC)n[nH]1`, the Potency was “inactive”.
In the case of `N#C/C(=C(/O)Cc1cccc2ccccc12)c1nc2ccccc2s1`, the Potency is reported as 20.6 µM (active).
With `Cc1ccc(C)c(N2CCN(C(=O)Cn3ncn4cccc4c3=O)CC2)c1` the Potency was “inactive”.
In the case of `COc1ccc(-c2[nH]nc3c2C(c2ccncc2)C(C#N)=C(N)O3)cc1` (stereo not given), the Potency is reported as “inactive”.
In the case of `C=C(C)COc1ccc(-c2nc(N)ncc2-c2ccccc2OC)c(O)c1`, the Potency is reported as “inactive”.
With `CCC(C(=O)NCc1cccnc1)n1nc(C)c2sc3ccccc3c2c1=O` (stereo not given) the Potency was “inactive”.
With `O=C(N/N=C/c1cc(Cl)cc([N+](=O)[O-])c1O)C(O)(c1ccccc1)c1ccccc1` the Potency was 16.4 µM (active).
For `C[C@H](CO)N1C[C@H](C)[C@@H](CN(C)S(=O)(=O)c2ccc(F)cc2)Oc2c(NC(=O)Nc3ccccc3)cccc2C1=O`, the Potency was “inactive”.
In the case of `COc1ccc(-c2nn(-c3ccccc3)cc2C(=O)Nc2nccs2)cc1OC`, the Potency is reported as 3.26 µM (active).
For `COc1ccc(CCNC(=O)C(=O)Nc2ccc3nc4n(c(=O)c3c2)CCCCC4)cc1OC`, the Potency was 20.6 µM (active).
For `Cc1ccc(CC(=O)N(C)CC(=O)N(CC(C)C)c2c(N)n(CC(C)C)c(=O)[nH]c2=O)cc1C`, the Potency was “inactive”.
In the case of `Cc1cccc(CSc2nc3c(c(=O)n2C)SCC3)c1`, the Potency is reported as 14.6 µM (active).
For `COc1ccc(S(=O)(=O)N2CCCCC2)cc1NC(=O)C1CC(=O)N(c2ccc3c(c2)OCCO3)C1` (stereo not given), the Potency was “inactive”.
In the case of `COc1cccc(CNC(=O)C2CCCN(c3ncnc4c3nc3n4CCCCC3)C2)c1` (stereo not given), the Potency is reported as 18.3 µM (active).
For `COc1cc(C(=O)N(Cc2ccc(N(C)C)cc2)C2CCS(=O)(=O)C2)cc(OC)c1OC` (stereo not given), the Potency was “inactive”.
In the case of `Cc1ccc(C)c(S(=O)(=O)n2cnc3ccccc32)c1`, the Potency is reported as “inactive”.
For `CCS(=O)(=O)N1CCC(N2CCN(c3ccccc3)CC2)CC1`, the Potency was “inactive”.
For `O=C(O)/C=C/c1cn(Cc2ccccc2)nc1-c1cccs1`, the Potency was “inactive”.
For `COC(=O)C(C)Sc1nc2c(c(=O)n(C)c(=O)n2C)n1Cc1cccc(C)c1` (stereo not given), the Potency was “inactive”.
In the case of `COc1ccc(NC(=O)C(C)N2c3cccc4cccc(c34)S2(=O)=O)c(OC)c1` (stereo not given), the Potency is reported as “inactive”.
In the case of `O=C(Nc1ccc(N2CCOCC2)cc1)c1cccc(S(=O)(=O)N2CCOCC2)c1`, the Potency is reported as “inactive”.
In the case of `C#CCOCCOCCOCCNc1nc(N2CCN(C(=O)[C@H](CCCN=C(N)N)n3cc(C(N)[C@@H](C)CC)nn3)CC2)nc(N2CCN(C(=O)[C@H](CO)n3cc([C@@H](N)C(C)C)nn3)CC2)n1` (stereo not given in full), the Potency is reported as “inactive”.
With `CCCCC[C@@H]1C=C(C(=O)O)[C@H](c2ccc(C#N)cc2)N1S(=O)(=O)c1ccc(C)cc1` the Potency was “inactive”.
With `O=C(NCCS(=O)(=O)N1CCN(c2ccccc2F)CC1)c1ccc(Br)o1` the Potency was “inactive”.
For `Cc1cccc(/C=N/NC(=O)CNc2cccc3ccccc23)n1`, the Potency was “inactive”.
For `Cc1cccc(N2CCC(NCc3c(C(=O)N4CCCCC4)nc4c(C)cccn34)CC2)c1`, the Potency was 25.9 µM (active).
In the case of `CCOC(=O)N1CCN(C(=O)c2ccc3c(=O)n(CCc4ccc(OC)c(OC)c4)c(=O)[nH]c3c2)CC1`, the Potency is reported as “inactive”.
In the case of `Cn1c(=O)c2c(nc(NCc3ccccc3)n2CC(N)=O)n(C)c1=O`, the Potency is reported as “inactive”.
For `COc1cc(NC(=O)COC(=O)c2cc(S(=O)(=O)N3CCOCC3)ccc2F)cc(OC)c1`, the Potency was “inactive”.
With `O=c1cc(CN2CCN(S(=O)(=O)/C=C/c3ccccc3)CC2)c2ccc(O)cc2o1` the Potency was “inactive”.
With `N#CC1=C(SCc2ccccc2)NC(=O)C(C#N)C12CCCC2` (stereo not given) the Potency was 14.6 µM (active).
In the case of `Cc1ccc(OCCNC(=O)CN2C(=O)NC3(CCCC3)C2=O)cc1`, the Potency is reported as “inactive”.
